# Screens: PubChem, several laboratories
# PLCg1 inh – PLC-gamma1 enzyme inhibitors, primary screen, biochemical, fluorescence, purified enzyme; fluorogenic substrate; inhibition, % at 12.2 µM; 370,000 tested, 0.84% active; AID 720700, 2013; in the data active = inhibition above about 9.5%
# PLC-beta3 inh – human PLC-beta3 inhibitors, primary screen, biochemical, fluorescence. 1-phosphatidylinositol 4,5-bisphosphate phosphodiesterase beta-3 (Homo sapiens), Q01970. 370,000 tested, 0.18% active. Purified PLC-beta3, fluorogenic substrate. inhibition, % at 12.2 µM;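 also: 0% = median of compound wells on plate and 100% = full blocker control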
# PfM18AAP inh – PfM18AAP inhibitors, malaria aminopeptidase, primary screen, biochemical, QFRET, recombinant enzyme | M18 aspartyl aminopeptidase (Plasmodium falciparum 3D7) | H-Glu-NHMec fluorogenic cleavage | inhibition, % at 7.35 µM | 290,000 tested, 1.2% active | AID 1822, 2009;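 active = inhibition above the campaign mean inhibition over all tested compounds plus 3 SD, cut at about 28% in these data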;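 also: 0% = plate median of test compound wells and 100% = 2 mM ZnCl2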
# NPR1 activator – GC-A stimulated cGMP production enhancers – HEK293 GC-A cells, cGMP TR-FRET, EC30 ANP, primary screen. Atrial natriuretic peptide receptor 1 (Homo sapiens), P16066. 0% at EC30 ANP, 100% saturating ANP. activation, % at 10 µM. 370,000 tested, 0.14% active; in the data active = activation above about 40%
# NPR2 activator – human GC-B receptor activators, primary screen, HEK293 GC-B cells, cGMP TR-FRET, EC30 CNP | AID 1920062, 2024 | activation, % at 10 µM | Atrial natriuretic peptide receptor 2 (Homo sapiens), P20594 | 370,000 tested, 0.11% active | 0% at EC30 CNP, 100% saturating CNP;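 active = activation at 10 µM reaching about 35% in either raw or pattern-adjusted values, limit read from the data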
# Rce1 inh – yeast Rce1p protease inhibitors, primary screen, biochemical, fluorescence, cell-free homogeneous. CAAX prenyl protease 2 (Saccharomyces cerevisiae (strain ATCC 204508 / S288c)), Q03530. yeast membranes, quenched prenylated peptide cleavage fluorescence. calls only. 290,000 tested, 0.27% active;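 active = fall in fluorescence gain of 50% or more versus controls, with final raw signal at or below 3038400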;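 also: plate controls were neutral control wells for no effect and wells lacking membranes for full effect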
# Target sequence (Q03530 whole entry, looked up): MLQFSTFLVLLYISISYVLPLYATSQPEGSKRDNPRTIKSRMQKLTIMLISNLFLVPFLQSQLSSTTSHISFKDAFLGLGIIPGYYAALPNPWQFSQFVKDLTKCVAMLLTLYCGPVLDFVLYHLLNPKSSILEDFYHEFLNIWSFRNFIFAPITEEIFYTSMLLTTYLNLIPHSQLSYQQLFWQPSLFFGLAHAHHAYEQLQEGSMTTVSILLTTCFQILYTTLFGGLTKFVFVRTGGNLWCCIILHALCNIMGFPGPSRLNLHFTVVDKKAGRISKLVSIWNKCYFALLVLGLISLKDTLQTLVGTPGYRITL
# PLCgamma1 ctr – PLC-gamma1 enzyme inhibitors, counter-screen for PLC-beta3 inhibitor project, biochemical, fluorescence | shares compounds with PLCg1 inh | purified PLC-gamma1, fluorogenic substrate | inhibition, % at 12.3 µM | 3,300 tested, 3.1% active | AID 743258, 2014; in the data active = inhibition above about 9.5%
# PLCb3 confirm – PLC-beta3 inhibitor confirmation, biochemical, fluorescence, purified enzyme | shares compounds with PLCg1 inh | fluorogenic substrate fluorescence | inhibition, % at 12.3 µM | 3,300 tested, 1% active | AID 743261, 2014
# An asterisk follows results filed as active; i = inactive; · = no result shown. Rows were chosen to be rich in hits. Some 2.2% of all compounds tested hit in one or more screens of this group. Rule as the data show it, unless noted: active = inhibition above about 11%; inactive = the rest.
SMILES,PLCg1 inh,PLC-beta3 inh,PfM18AAP inh,NPR1 activator,NPR2 activator,Rce1 inh,PLCgamma1 ctr,PLCb3 confirm
Cc1cc(=O)[nH]c(SCC(=O)Nc2ccc(Cl)cc2)n1,0.3,0.0,·,-3.9,-0.8,·,·,·
O=[N+]([O-])c1ccc(CSc2nc3ncc(Br)cc3[nH]2)cc1,11.3*,0.3,5.1,1.4,-4.4,i,-2.9,0.0
c1nc(NC[C@@H]2CCCO2)c2cc(-c3ccc4c(c3)OCO4)ccc2n1,-113.3,-169.2,·,5.6,12.8,·,·,·
O=C(Nc1ccc(Cl)cc1)c1ccc(CN2CCc3ccccc3C2)cc1,12.8*,-5.2,2.1,-0.9,-5.9,i,0.4,0.8
COc1cc(C(=O)Nc2ccc3c(c2)C(=O)N(CCC(=O)O)C3=O)cc(OC)c1OC,11.3*,5.2,-0.6,0.8,1.9,i,9.5*,3.1
COC(=O)[C@]12C[C@H](CC(=O)N3CCCC3)C(=O)N(Cc3ccc(Cl)cc3Cl)C1=C[C@H](C1CCCC1)O[C@@H]2C,-0.7,1.3,·,-17.1,-8.4,·,·,·
COc1ccc(C(=O)CCc2ccccc2)cc1,0.6,0.1,-2.4,-3.5,-3.1,i,·,·
Cc1ccccc1-n1ccnc1SCC(=O)O,8.0,12.3*,0.3,-3.8,1.0,i,-4.2,-4.6
NC(=O)NCc1ccc(Cl)cc1,12.5*,1.9,1.1,1.4,-1.1,i,-4.4,-7.3
O=C(Nc1ncccn1)c1cc(-c2cccc(Br)c2)nc2ccccc12,2.6,2.1,6.0,4.8,4.9,i,·,·
COC(=O)C1CN(Cc2ccc(Cl)cc2)CCS(=O)(=O)N1Cc1cn(Cc2ccc(F)cc2)nn1 (stereo not drawn),1.6,0.8,·,-5.6,-6.8,·,·,·
CS(=O)(=O)N1CCN(C(=O)c2ccc(F)cc2)CC1,11.9*,1.2,2.8,4.3,1.7,i,-2.5,-0.2
CCC1C/C(=C\c2cc(OC)c(OC)cc2OC)C(=O)/C(=C/c2cc(OC)c(OC)cc2OC)C1 (stereo not drawn),·,·,13.8,·,·,i,·,·
CCC[C@H]1[C@@H](NC(=O)c2cccc(C)c2)CC[C@@]23CCCN2C(=O)CCC[C@@H]13,3.4,0.4,·,-11.6,-12.6,·,·,·
CC(CCc1ccccc1)NC(=O)c1ccc(C(=O)NC(C)CCc2ccccc2)cc1 (stereo not drawn),0.0,-1.6,-1.0,-6.5,-9.1,·,·,·
COc1ccc(CSc2nnc(SCC(=O)Nc3ccc4c(c3)OCO4)s2)cc1,-0.9,-4.2,·,1.4,-5.5,·,·,·
Cc1ccccc1S(=O)(=O)N1CCC(c2nc3ccccc3o2)CC1,3.0,-1.2,·,2.6,1.4,·,·,·
O=C(NCc1ccccc1)C1COc2ccccc2O1 (stereo not drawn),9.8*,10.3,-3.8,-0.9,-4.3,·,-7.5,-0.3
O=C(NCC(c1ccccc1)c1ccccc1)[C@H](Cc1c[nH]c2ccccc12)NC1(C(=O)NC2CCCCC2)CCC1,10.0*,7.4,·,-8.8,-11.5,·,-2.9,-1.5
O=C(NC(=S)NNC(=O)c1cccs1)c1ccccc1,-0.2,-9.4,10.5,1.8,4.2,i,·,·
CN(C(=O)c1ccc2c(c1)C(=O)N(CCC1=CCCCC1)C2=O)C1CCCCC1,0.9,0.1,-10.9,2.5,3.5,i,·,·
COc1ccc(N2CCN(Cc3nc4c(c(=O)n(C)c(=O)n4C)n3CCc3ccccc3)CC2)cc1,12.7*,6.2,4.2,0.5,-8.3,i,7.7,0.3
CC1(c2ccccc2Cl)NC(=O)N(CC(=O)Nc2cccnc2Cl)C1=O (stereo not drawn),1.8,-2.5,·,0.9,4.9,i,·,·
CC1=C(C(=O)OC(C)C)C(C2CC=CCC2)NC(=O)N1 (stereo not drawn),11.8*,2.8,-6.7,-2.3,-9.2,i,-3.6,-0.5
CSc1nc2c(c(C(F)(F)F)n1)CC(C)CC2 (stereo not drawn),9.6*,-3.0,-1.5,4.1,0.0,i,1.9,1.2
SMILES,PLCg1 inh,PLC-beta3 inh,PfM18AAP inh,NPR1 activator,NPR2 activator,Rce1 inh,PLCgamma1 ctr,PLCb3 confirm
COC(=O)c1cc2c(c3c4cc(F)ccc4n(S(=O)(=O)c4ccccc4)c13)C(=O)N(Cc1ccc(C(F)(F)F)cc1)C2,1.6,-5.4,·,1.4,6.1,·,·,·
O=C(Nc1nnc([C@H]2C[C@H](O)[C@@H](CO)O2)s1)NC(c1ccccc1)c1ccccc1,12.0*,3.1,·,2.0,-6.5,·,-8.0,-4.5
CC(COc1ccc(S(C)(=O)=O)cc1)CN1CCC(C(O)(c2ccccc2)c2ccccc2)CC1 (stereo not drawn),0.2,0.8,·,-18.1,-19.7,·,·,·
C#CCNC(=O)C[C@H]1C(=O)N(CCCOC)C2=CCCC[C@@]21C(=O)OCC,0.0,0.6,·,-0.3,3.4,·,·,·
O=C(CNC(=O)OCc1ccccc1)NC1CCCCCCC1,10.3*,6.6,-5.2,3.8,0.1,i,-0.8,2.4
O=C1c2cccnc2C(=O)N1c1cccc([N+](=O)[O-])c1,16.3*,-0.1,3.8,0.4,3.4,i,-2.3,-3.2
COc1ccc(NC(=S)N2CCC(c3ccc(C)cc3)C2)cc1 (stereo not drawn),0.2,2.7,-9.0,3.7,5.2,i,·,·
Cc1cc(C)nc(N(C#N)CCOc2ccc(Cl)cc2)n1,9.8*,-0.8,1.3,1.0,-4.4,i,-6.0,-2.8
Cc1ccc(-n2c(SCC(=O)c3ccc(F)cc3)nnc2-c2cnccn2)cc1,-3.5,-1.6,·,4.1,-9.5,·,·,·
COc1cccc(Nc2nc(C(N)Cc3ccc(Cl)cc3)cs2)n1 (stereo not drawn),9.5*,1.7,·,-18.7,-12.6,·,-3.4,-2.2
CCOc1ccc(Cl)cc1-c1cc(C(=O)Nc2ccc(OC)cc2OC)[nH]n1,1.6,1.7,·,23.1,19.3,·,·,·
CC1(C(=O)NCc2cccc(C(F)(F)F)c2)CCN1Cc1cc2ccccc2o1 (stereo not drawn),0.6,-7.9,·,-4.4,-1.4,·,·,·
O=C(NNC(=O)c1ccc(NC(=O)c2ccccc2)cc1)Nc1ccccc1,-4.0,-0.7,13.8,3.8,-2.6,i,·,·
Cc1ccc(CSc2nnc(-c3cc(-c4ccc(F)cc4)n[nH]3)n2N)cc1,-1.9,0.0,·,3.2,-4.5,·,·,·
Cc1ccc(NC(=O)CSc2ccccc2)cc1S(=O)(=O)N1CCOCC1,11.9*,-1.8,·,-1.4,0.0,·,-32.1,-2.9
Cc1cccc(-c2nn(-c3ccccc3)cc2C(=O)Nc2cccc(S(=O)(=O)NC3=NCCC3)c2)c1,10.7*,1.5,·,-0.6,-5.9,i,-5.9,-3.0
